Unmarked numbers belong to inactive results.
The molecules below were run on Mel-DCC-11 (assay: cell viability relative to DMSO control (fraction of DMSO control); higher = less cytotoxic, active = 0.5 or less). Settings: 1 µM; 120 h.
Outline: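 Patient-derived Mel-DCC-11, its resistant subline Mel-DCC-11-R (alone and with 8 µM of its selecting drug) and NHEM-hTERT immortalized melanocytes were exposed for 120 h to 315 approved anti-cancer drugs at 1 µM in duplicate. Luminescence was read with ATPlite 1step. Viability was normalised to vehicle controls and averaged over duplicates.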

Row | Structure (SMILES) | cell viability
1 | NC(=O)c1cccc2cn(-c3ccc([C@@H]4CCCNC4)cc3)nc12 [Niraparib] | 1.01
2 | COc1ccc(-c2cc(=S)ss2)cc1 [Anethole trithione] | 1.28
3 | CO[C@H]1C[C@@H]2CC[C@@H](C)[C@@](O)(O2)C(=O)C(=O)N2CCCC[C@H]2C(=O)O[C@H]([C@H](C)C[C@@H]2CC[C@@H](O)[C@H](OC)C2)CC(=O)[C@H](C)/C=C(\C)[C@@H](O)[C@@H](OC)C(=O)[C@H](C)C[C@H](C)/C=C/C=C/C=C/1C [Rapamycin] | 1.24
4 | CCN(CC)CCOc1ccc2c(c1)C(=O)c1cc(OCCN(CC)CC)ccc1-2.Cl.Cl [Tilorone dihydrochloride] | 1.06
5 | COc1ccc2cc1Oc1ccc(cc1)C[C@H]1c3cc(c(OC)cc3CCN1C)Oc1c(OC)c(OC)cc3c1[C@H](C2)N(C)CC3 [Tetrandrine] | 0.653
6 | COc1cc([C@@H]2c3cc4c(cc3[C@@H](O[C@@H]3O[C@@H]5CO[C@@H](c6cccs6)O[C@H]5[C@H](O)[C@H]3O)[C@H]3COC(=O)[C@H]23)OCO4)cc(OC)c1O [Teniposide] | 1.16
7 | N#Cc1ccnc(N2C(=O)CC[C@H]2C(=O)N(c2cncc(F)c2)[C@H](C(=O)NC2CC(F)(F)C2)c2ccccc2Cl)c1 [Ivosidenib] | 1.32
8 | COc1cc2c(Nc3ccc(Br)cc3F)ncnc2cc1OCC1CCN(C)CC1 [Vandetanib] | 1.16
9 | CC(C)CN(C[C@@H](O)[C@H](Cc1ccccc1)NC(=O)O[C@H]1CCOC1)S(=O)(=O)c1ccc(N)cc1 [Amprenavir] | 0.769
10 | Nc1ncnc2c1ncn2[C@@H]1O[C@H](CO)[C@@H](O)[C@@H]1O [Vidarabine] | 1.1
11 | Nc1nc(=O)c2c([nH]1)NC[C@H](CNc1ccc(C(=O)N[C@@H](CCC(=O)[O-])C(=O)[O-])cc1)N2C=O.[Ca+2] [Calcium Levofolinate] | 5.5
12 | COc1ccc2cc3[n+](cc2c1OC)CCc1cc2c(cc1-3)OCO2 [Berberine] | 1.36
13 | N.N.O=C([O-])C[O-].[Pt+2] [Nedaplatin] | 1.19
14 | CCCCCCCCCCCCCC(=O)[O-].CCCCCCCCCCCCCC(=O)[O-].N[C@@H]1CCCC[C@H]1N.[Pt+2] [Miriplatin] | 1.11
15 | CC1(C)O[C@H]2CC(=O)OC[C@]23[C@H]2CC[C@@]4(C)[C@H](c5ccoc5)OC(=O)[C@H]5O[C@]54[C@]2(C)C(=O)C[C@@H]13 [Limonin] | 1.1
16 | CC(/C=C/C=C(\C)C(=O)O[C@@H]1O[C@H](CO[C@@H]2O[C@H](CO)[C@@H](O)[C@H](O)[C@H]2O)[C@@H](O)[C@H](O)[C@H]1O)=C\C=C\C=C(C)\C=C\C=C(/C)C(=O)O[C@@H]1O[C@H](CO[C@@H]2O[C@H](CO)[C@@H](O)[C@H](O)[C@H]2O)[C@@H](O)[C@H](O)[C@H]1O [Crocin] | 1.28
17 | COc1c(OCCCN2CCOCC2)ccc2c1N=C(NC(=O)c1cnc(N)nc1)N1CCN=C21 [Copanlisib] | 0.966
18 | O=C(/C=C/c1ccc(O)cc1)c1ccc(O)cc1O [Isoliquiritigenin] | 1.03
19 | CO[C@H]1C[C@@H]2CC[C@@H](C)[C@@](O)(O2)C(=O)C(=O)N2CCCC[C@H]2C(=O)O[C@H]([C@H](C)C[C@@H]2CC[C@@H](OC(=O)C(C)(CO)CO)[C@H](OC)C2)CC(=O)[C@H](C)/C=C(\C)[C@@H](O)[C@@H](OC)C(=O)[C@H](C)C[C@H](C)/C=C/C=C/C=C/1C [Temsirolimus] | 1.38
20 | CN(C)C/C=C/C(=O)Nc1cc2c(Nc3ccc(F)c(Cl)c3)ncnc2cc1O[C@H]1CCOC1 [Afatinib] | 0.77
21 | C#CCC(Cc1cnc2nc(N)nc(N)c2n1)c1ccc(C(=O)N[C@@H](CCC(=O)O)C(=O)O)cc1 (some centres not stated) [Pralatrexate] | 1.03
22 | C[C@@H]1C[C@H]2[C@@H]3CCC4=CC(=O)C=C[C@]4(C)[C@@]3(F)[C@@H](O)C[C@]2(C)[C@@]1(O)C(=O)COP(=O)([O-])[O-].[Na+].[Na+] [Dexamethasone Sodium Phosphate] | 1.45

Reference: the supplement of paper PMC12808144
